These results are taken from ChEMBL document CHEMBL2218924, “A broad activity screen in support of a chemogenomic map for kinase signalling research and drug discovery” (Biochem J, 2013).

Test [1] deals with T1, Aurora kinase C (Homo sapiens) (UniProt Q9UQB9).
T1 sequence (whole entry): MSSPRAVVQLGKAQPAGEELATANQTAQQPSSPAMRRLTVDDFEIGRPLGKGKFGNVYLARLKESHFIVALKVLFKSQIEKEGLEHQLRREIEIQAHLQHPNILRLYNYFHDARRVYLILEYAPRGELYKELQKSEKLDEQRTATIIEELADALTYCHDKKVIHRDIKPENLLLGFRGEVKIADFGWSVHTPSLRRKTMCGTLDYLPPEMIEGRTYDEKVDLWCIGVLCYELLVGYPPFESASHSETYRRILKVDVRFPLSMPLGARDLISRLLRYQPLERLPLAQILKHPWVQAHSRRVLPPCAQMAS
As to conditions: at 1 µM.

Test [2] addresses T1, Aurora kinase C (Homo sapiens). As to conditions: at 10 µM.
The target in test [3] is Tyrosine-protein kinase receptor UFO (Homo sapiens) (UniProt P30530). As to conditions: at 1 µM.
The target is the same in test [4]. As to conditions: at 10 µM.
For test [5], the target named is Protein-tyrosine kinase 6 (Homo sapiens) (UniProt Q13882). As to conditions: at 1 µM.
Test [6] shares this target. As to conditions: at 10 µM.
Test [7] addresses Tyrosine-protein kinase BTK (Homo sapiens) (UniProt Q06187). As to conditions: at 1 µM.
For test [8] the target is unchanged. As to conditions: at 10 µM.
In test [9] the target is Tyrosine-protein kinase Blk (Homo sapiens) (UniProt P51451). As to conditions: at 1 µM.
For test [10] the target is unchanged. As to conditions: at 10 µM.

The term residual activity denotes the signal under treatment as a percentage of the control signal.

Chain of Tyrosine-protein kinase BTK (Homo sapiens) (Q06187 whole entry): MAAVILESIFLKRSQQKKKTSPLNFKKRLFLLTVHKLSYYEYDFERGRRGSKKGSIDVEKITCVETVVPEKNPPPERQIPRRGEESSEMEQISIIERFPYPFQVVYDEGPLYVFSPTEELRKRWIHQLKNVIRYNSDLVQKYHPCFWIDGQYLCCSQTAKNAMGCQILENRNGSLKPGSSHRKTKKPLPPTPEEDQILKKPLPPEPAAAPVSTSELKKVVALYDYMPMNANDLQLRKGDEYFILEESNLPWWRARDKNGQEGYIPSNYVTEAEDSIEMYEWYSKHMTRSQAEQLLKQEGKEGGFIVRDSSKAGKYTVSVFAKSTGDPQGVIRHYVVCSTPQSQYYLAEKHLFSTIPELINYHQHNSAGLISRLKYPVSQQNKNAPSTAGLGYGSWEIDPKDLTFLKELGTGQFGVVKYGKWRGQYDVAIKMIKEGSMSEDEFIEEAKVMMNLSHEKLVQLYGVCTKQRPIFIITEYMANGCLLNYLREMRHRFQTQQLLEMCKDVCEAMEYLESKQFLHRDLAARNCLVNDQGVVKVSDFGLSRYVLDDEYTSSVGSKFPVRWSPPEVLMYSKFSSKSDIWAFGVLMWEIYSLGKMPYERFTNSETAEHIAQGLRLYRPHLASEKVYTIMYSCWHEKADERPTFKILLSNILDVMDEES
Chain of Protein-tyrosine kinase 6 (Homo sapiens) (Q13882 whole entry, looked up): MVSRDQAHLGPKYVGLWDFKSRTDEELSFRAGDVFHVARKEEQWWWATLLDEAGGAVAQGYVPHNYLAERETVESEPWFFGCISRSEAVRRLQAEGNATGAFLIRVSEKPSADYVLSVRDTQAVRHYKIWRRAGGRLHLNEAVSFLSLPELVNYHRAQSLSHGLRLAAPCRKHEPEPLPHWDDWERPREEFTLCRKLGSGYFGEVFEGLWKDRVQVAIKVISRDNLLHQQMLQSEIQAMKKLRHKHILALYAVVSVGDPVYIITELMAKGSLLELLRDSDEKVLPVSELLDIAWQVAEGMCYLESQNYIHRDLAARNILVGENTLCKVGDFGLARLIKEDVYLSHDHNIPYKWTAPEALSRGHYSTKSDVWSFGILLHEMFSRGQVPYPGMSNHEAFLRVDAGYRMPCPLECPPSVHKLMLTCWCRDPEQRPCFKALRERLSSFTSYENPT
Chain of Tyrosine-protein kinase receptor UFO (Homo sapiens) (P30530 whole entry): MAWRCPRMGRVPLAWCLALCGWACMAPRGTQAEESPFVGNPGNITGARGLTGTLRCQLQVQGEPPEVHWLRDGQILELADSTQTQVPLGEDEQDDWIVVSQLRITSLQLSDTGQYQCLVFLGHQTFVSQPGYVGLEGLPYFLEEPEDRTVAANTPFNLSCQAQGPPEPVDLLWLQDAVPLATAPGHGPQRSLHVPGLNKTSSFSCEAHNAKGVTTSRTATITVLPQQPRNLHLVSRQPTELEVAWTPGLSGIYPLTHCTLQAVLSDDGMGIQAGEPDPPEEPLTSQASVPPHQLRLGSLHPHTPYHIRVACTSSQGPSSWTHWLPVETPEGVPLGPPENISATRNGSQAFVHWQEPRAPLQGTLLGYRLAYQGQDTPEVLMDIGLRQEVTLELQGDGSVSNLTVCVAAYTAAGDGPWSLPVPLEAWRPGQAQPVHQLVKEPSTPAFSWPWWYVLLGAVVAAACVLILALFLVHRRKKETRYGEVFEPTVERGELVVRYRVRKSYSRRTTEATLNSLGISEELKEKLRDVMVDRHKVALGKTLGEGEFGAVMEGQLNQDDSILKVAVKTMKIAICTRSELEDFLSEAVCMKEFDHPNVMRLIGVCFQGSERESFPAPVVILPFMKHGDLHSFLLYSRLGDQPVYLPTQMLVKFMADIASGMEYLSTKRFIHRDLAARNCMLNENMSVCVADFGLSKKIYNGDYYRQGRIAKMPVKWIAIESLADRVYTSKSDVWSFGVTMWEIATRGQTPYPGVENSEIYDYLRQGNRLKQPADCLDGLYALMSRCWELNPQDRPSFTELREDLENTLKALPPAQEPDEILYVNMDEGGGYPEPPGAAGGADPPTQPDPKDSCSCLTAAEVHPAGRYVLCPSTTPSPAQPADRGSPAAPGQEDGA
Chain of Tyrosine-protein kinase Blk (Homo sapiens) (P51451 2-505 limits assumed): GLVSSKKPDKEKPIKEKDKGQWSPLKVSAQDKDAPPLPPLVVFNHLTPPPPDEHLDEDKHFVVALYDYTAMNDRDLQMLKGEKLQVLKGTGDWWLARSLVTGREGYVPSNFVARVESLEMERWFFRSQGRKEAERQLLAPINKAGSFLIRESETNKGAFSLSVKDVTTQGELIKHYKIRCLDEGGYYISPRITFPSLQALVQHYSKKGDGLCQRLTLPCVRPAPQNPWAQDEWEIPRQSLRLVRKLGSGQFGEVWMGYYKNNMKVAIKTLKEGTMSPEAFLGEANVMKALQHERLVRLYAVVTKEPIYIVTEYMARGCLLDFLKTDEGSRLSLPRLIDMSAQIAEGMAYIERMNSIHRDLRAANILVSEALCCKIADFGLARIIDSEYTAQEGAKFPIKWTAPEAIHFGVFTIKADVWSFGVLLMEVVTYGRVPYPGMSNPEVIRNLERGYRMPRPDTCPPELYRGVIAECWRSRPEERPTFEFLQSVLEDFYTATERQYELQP

Regarding `CC(=O)c1ccc(N2CCOCC2)cc1O`, the residual activity in test [1] was 106%; in [2], 84%; in [3], 110%; in [4] it was 85%; in test [5], 108%; in [6] it was 107%. The residual activity in [7] amounted to 91%.

`Cc1ccc(S(=O)(=O)/C=C/C#N)cc1`: the residual activity is 93% in test [1]; 90% in [2]; 107% in [3]; 94% in test [4]; 107% in [5]; 106% in test [6]. The residual activity in test [7] was found to be 98%; in test [8], 96%; in [9] it was 108%; in test [10], 117%.

Consider `Nc1cccc(-c2cc3c(Oc4cccc(O)c4)ncnc3[nH]2)c1`, for which the residual activity was 72% in [1]; 20% in [2]; 101% in [3]; 39% in [4]; 0% in test [5]; 0% in test [6]. Also, the residual activity in test [7] was 21%; in test [8], -1%; in test [9], 7%; in test [10], 1%.

In the case of `C[C@@H](N)[C@H]1CC[C@H](C(=O)Nc2ccncc2)CC1`, the residual activity in test [1] was determined as 96%; in test [2], 72%; in [3] it was 102%; in test [4], 103%; in [5], 97%; in test [6], 89%. Besides, the residual activity in [7] stood at 101%; in test [8], 104%; in test [9], 92%; in [10], 100%.

Take `Cn1cnc2cc3c(Nc4cccc(Br)c4)ncnc3cc21`: the residual activity came to 80% in test [1]; 52% in [2]; 77% in test [3]; 57% in test [4]; 78% in [5]; 55% in test [6]. The residual activity in [7] was determined as 67%; in test [8], 44%; in test [9] it was 50%; in test [10], 18%.

Take `CC[n+]1c(/C=C/N(C)c2ccccc2)n(-c2ccccc2)c2ccc(-c3nc4ccccc4s3)cc21`: the residual activity in test [1] was 107%; in test [2], 93%; in [3] it was 134%; in test [4] it was 58%; in [5], 109%; in test [6], 94%. Also, the residual activity was 87% in test [7], 58% in test [8], 100% in [9] and 55% in [10].

For `Nc1nc(Nc2ccc(S(N)(=O)=O)cc2)nn1C(=S)Nc1c(F)cccc1F`, the residual activity in test [1] is -2%; in test [2] it was 0%; in test [3], 3%; in test [4] it was 2%; in test [5], 49%; in test [6], 8%. Also, the residual activity in [7] was determined as 79%; in test [8] it was 27%; in test [9], 7%; in test [10], 0%.

For `COc1cc2ncnc(Nc3ccc(Oc4ccccc4)cc3)c2cc1OC`, the residual activity in test [1] is 59%; in test [2], 59%; in test [3] it was 54%; in [4] it was 25%; in [5] it was 7%; in test [6], 4%. For the same compound, the residual activity in test [7] amounted to 15%; in test [8] it was 2%; in [9], 0%; in test [10], 0%.

`Oc1ccc(Nc2nc(-c3ccc(Cl)cc3)cs2)cc1`: the residual activity amounted to 90% in test [1]; 92% in [2]; 114% in test [3]; 80% in [4]; 107% in [5]; 102% in test [6]. In addition, the residual activity was determined as 95% in [7], 84% in test [8], 111% in test [9] and 86% in test [10].

For the compound `O=C1Nc2cc(Br)ccc2/C1=C1/Nc2ccccc2/C1=N\O`, the residual activity was determined as 74% in [1]; 76% in test [2]; 52% in test [3]; 39% in test [4]; 90% in test [5]; 102% in test [6]. For the same compound, the residual activity in test [7] was found to be 1%; in test [8], 0%; in [9], 1%; in test [10], 5%.

As to `O=C1Nc2ccccc2/C1=C1/Nc2ccccc2/C1=N\OCCC(O)CO` (configuration not stated), the residual activity was 43% in test [1]; 30% in test [2]; 12% in test [3]; 5% in test [4]; 56% in test [5]; 53% in test [6]. The residual activity in test [7] was 12%; in test [8] it was -2%; in test [9], 4%; in test [10], 0%.

In the case of `COc1cc2ncnc(N3CCN(C(=O)Nc4ccc(Oc5ccccc5)cc4)CC3)c2cc1OC`, the residual activity in [1] was found to be 71%; in test [2], 25%; in [3] it was 71%; in [4], 60%; in [5], 98%; in test [6] it was 98%. Also, the residual activity in [7] was found to be 92%; in test [8] it was 112%; in test [9], 100%; in test [10], 72%.

On to `O=C1NC(=O)c2cc(Nc3ccc(F)cc3)c(Nc3ccc(F)cc3)cc21`, for which the residual activity in test [1] came to 92%; in test [2] it was 73%; in test [3], 94%; in [4] it was 81%; in [5], 89%; in test [6], 48%. The residual activity in [7] came out at 86%; in [8], 87%; in test [9], 98%; in test [10], 38%.

For `CC(=O)O/N=C1\C(=C2\C(=O)Nc3cc(Br)ccc32)Nc2ccccc21`, the residual activity in [1] was 89%; in [2], 82%; in [3], 77%; in test [4], 44%; in test [5], 99%; in [6], 77%. In addition, the residual activity was 25% in [7], 4% in test [8], 19% in test [9] and 3% in test [10].

Regarding `O=C(Nc1cccc(Nc2cc(Nc3cccc(C(F)(F)F)c3)ncn2)c1)C1CC1`, the residual activity in test [1] stood at 90%; in [2], 87%; in test [3], 102%; in test [4], 83%; in test [5], 94%; in [6] it was 94%. In addition, the residual activity was 99% in test [7], 71% in test [8], 97% in [9] and 69% in [10].

On to `Cc1nc2cc3nc(-c4cccs4)cnc3cc2n1C`, for which the residual activity in [1] was determined as 102%; in test [2], 42%; in test [3], 87%; in test [4], 68%; in test [5], 109%; in test [6], 98%. Besides, the residual activity in test [7] amounted to 93%; in test [8] it was 83%; in [9] it was 100%; in test [10], 48%.

Consider `O=Nc1c(-c2c(O)[nH]c3ccccc23)[nH]c2ccccc12`, for which the residual activity in [1] was determined as 61%; in test [2], 49%; in test [3], 17%; in [4] it was 8%; in test [5] it was 91%; in test [6] it was 23%. Besides, the residual activity stood at 31% in test [7], 4% in test [8], 11% in test [9] and 0% in test [10].

In the case of `O=C(O)c1ccc2c3c1cccc3c(=O)n1c3ccccc3nc21`, the residual activity in [1] was found to be 82%; in [2], 43%; in test [3], 61%; in test [4], 35%; in test [5], 110%; in test [6], 105%. For the same compound, the residual activity in [7] turned out to be 88%; in [8] it was 83%; in test [9] it was 99%; in [10] it was 81%.

For the compound `O=c1c2ccccc2[nH]c(=S)n1CCN1CCC(=C(c2ccc(F)cc2)c2ccc(F)cc2)CC1`, the residual activity stood at 110% in [1]; 84% in test [2]; 103% in test [3]; 89% in [4]; 112% in [5]; 95% in test [6]. Besides, the residual activity turned out to be 90% in test [7], 123% in [8], 101% in test [9] and 66% in test [10].

Regarding `CN(C)CCCn1cc(C2=C(c3c[nH]c4ccccc34)C(=O)NC2=O)c2ccccc21`, the residual activity in test [1] came to 109%; in test [2] it was 72%; in test [3], 70%; in test [4], 39%; in test [5] it was 110%; in [6], 89%. Also, the residual activity in test [7] turned out to be 89%; in test [8] it was 72%; in test [9], 65%; in test [10], 13%.
